The assay can be described thus: binders from COS7 lysate, DM2A8 probe, primary screen, torsin A project, cell lysate, small-molecule microarray, fluorescence 635/667 (AID 1065). As to conditions: higher = more signal, COS7 lysate expressing mutant human TOR1A.
Consider `C#CCCCON=C1[C@H]2CCn3c(=O)n(C)c(=O)n3[C@H]2[C@H](O)[C@@H]2O[C@H]12`, for which the composite z-score was found to be 0.588. With `CCCCC#C[C@@H]1C=C[C@H](OC(C)=O)[C@@H](COC(C)=O)O1` the figure was 0.37; with `CO[C@@H]1COC(=O)[C@@H](C)COC(=O)[C@@H](C)NC(=O)CC=C[C@@H]1C`, 0.544; with `Cc1ccc(S(=O)(=O)OC[C@H]2CN3[C@H](c4ccc(Br)cc4)[C@@H](C)CC[C@H]3C(=O)O2)cc1`, 0.0709.

`COc1ccc(COC(=O)NN=C2C[C@@H](O)[C@@H](O)[C@@H]3[C@@H]4C(=O)N(c5cccc(Oc6ccccc6)c5)C(=O)[C@@H]4CC[C@@H]23)cc1`: the composite z-score was -0.107. `O=C1C2=CC[C@H]3C(=O)N(c4cccc(Oc5ccccc5)c4)C(=O)[C@H]3[C@H]2[C@H](O)[C@@H]2O[C@H]12` gave a composite z-score of 0.337. With `CC(CCN1CCCCc2nc(C)c(C)cc21)=NO[C@H](C)c1cn([C@H](CO)Cc2ccccc2)nn1` the figure was 0.736.

In turn, `CO[C@@H]1COC(=O)[C@H](CCSC)NC(=O)CC=C[C@@H](C)COC(=O)CCC[C@H]1C` returned a composite z-score of 2.94. With `CC(CCN1CCCc2nc(C)c(C)cc21)=NO[C@@H](C)c1cc(-c2c(C)cc(C)cc2C)no1` the figure was -0.685; with `CO[C@@H]1COC(=O)[C@@H](C)NC(=O)CC=C[C@@H](C)[C@H](NS(=O)(=O)c2ccc(C)cc2)COC(=O)[C@H](C)NC(=O)CC=C[C@H]1C`, 0.441; with `CCN1C(=O)[C@H]2[C@H]3[C@H](O)[C@H](O)CC(=NOC[C@H]4O[C@H](c5ccccc5)C=C[C@@H]4Oc4ccc(OC)cc4)[C@@H]3CC[C@H]2C1=O`, 0.174.

Source of the values: PubChem BioAssay.
